Source: PubChem BioAssay
Hits are enriched below; roughly 3.5% of the tested compounds scored in any of these assays.
MITF primary: blocks human microphthalmia-associated transcription factor; inhibition, % at 2.6 µM; 650,000 compounds, 0.91% hits; O75030; AlphaScreen MITF homodimerization, bead proximity signal; in the data active means inhibition above about 50%;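 further: 0% = vehicle wells with protein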
FBW7 act: activators of human E3 ligase FBW7 | Q969H0 | AlphaScreen FBW7–phospho-cyclin E peptide binding, activator screen | normalized activity (activation), % at 26.1 µM | 650,000 compounds, 0.13% hits; in the data active means normalized activity above about 1.9%;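 further: purified mutant Fbw7 with reduced substrate affinity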
Target sequence (Q969H0 whole entry, looked up): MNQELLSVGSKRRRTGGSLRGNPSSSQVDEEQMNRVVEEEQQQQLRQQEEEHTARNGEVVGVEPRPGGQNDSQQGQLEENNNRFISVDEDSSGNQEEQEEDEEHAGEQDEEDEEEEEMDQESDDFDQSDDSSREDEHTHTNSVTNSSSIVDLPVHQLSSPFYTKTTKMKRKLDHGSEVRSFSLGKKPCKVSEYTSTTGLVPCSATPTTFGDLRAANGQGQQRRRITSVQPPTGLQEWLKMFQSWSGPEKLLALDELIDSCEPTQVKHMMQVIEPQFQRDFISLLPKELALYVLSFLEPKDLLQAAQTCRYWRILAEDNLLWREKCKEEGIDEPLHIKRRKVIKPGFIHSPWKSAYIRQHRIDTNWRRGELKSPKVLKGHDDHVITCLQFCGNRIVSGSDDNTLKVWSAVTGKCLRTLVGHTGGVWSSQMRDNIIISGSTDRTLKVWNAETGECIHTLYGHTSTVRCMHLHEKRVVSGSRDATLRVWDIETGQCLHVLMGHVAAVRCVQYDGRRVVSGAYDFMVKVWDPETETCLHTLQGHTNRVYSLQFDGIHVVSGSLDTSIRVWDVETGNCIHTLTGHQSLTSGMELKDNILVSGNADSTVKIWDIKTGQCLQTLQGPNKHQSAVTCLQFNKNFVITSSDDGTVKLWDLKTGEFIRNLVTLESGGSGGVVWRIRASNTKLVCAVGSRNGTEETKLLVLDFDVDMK
TEAD-YAP inh: TEAD-YAP interaction inhibition. HEK-TIYL cells, TEAD-Gal4/YAP UAS-luciferase luminescence. inhibition, % at 9.12 µM. 640,000 compounds, 1.4% hits; in the data active means inhibition above about 32%;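 further: 0% = median of test compound wells and 100% = reference inhibitor wells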
GPR151 activ: activators of human GPR151; PathHunter beta-arrestin GPR151 cells, luminescence; activation, % at 11.2 µM; 650,000 compounds, 1% hits; AID 1508602; in the data active means activation above about 4.9%;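 further: 0% = median of compound wells and 100% = cells with positive control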
GPR151 confirm: confirmation of human GPR151 activators; GPR151 PathHunter beta-arrestin cells, luminescence, 90 min; % of EA-reagent control over plate median; activation, % at 11.2 µM; shares compounds with GPR151 activ; 6,700 tested, under 10 active; AID 1508609;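 active means mean percent activation across replicates above the confirmation screen cutoff of 4.91%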
GPR119 ag: GPR119 activation, counter-screen for GPR151 activators; 6,700 compounds, 0.3% hits; activation, % at 11.2 µM; shares compounds with GPR151 activ; AID 1508611; GPR119 PathHunter beta-arrestin cells, luminescence, 90 min; 0 = compound-well median, 100 = enzyme-acceptor control;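 active means mean percent activation in the counterscreen above 29.09%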;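 further: counterscreen on off-target GPR119 to flag nonselective hits from the GPR151 activator screen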
An asterisk follows results filed as active; x = no result given; ! = not confirmed by another sample.

SMILES	MITF primary	FBW7 act	TEAD-YAP inh	GPR151 activ	GPR151 confirm	GPR119 ag
CCOC(=O)c1sc2nc(SCC(=O)NCc3ccccc3)n(Cc3ccc4c(c3)OCO4)c(=O)c2c1C	-5.2	0.0	-0.8	2.0	x	x
Cc1ccc(S(=O)(=O)Nc2ccccc2C(=O)NCc2ccco2)cc1[N+](=O)[O-]	-1.9	-0.1	5.5	11.4*	-0.5	-9.3
COc1cccc(NC2=C(Cl)C(=O)N(c3ccc(C)cc3)C2=O)c1	11.1	-0.2	3.9	-1.3	x	x
COc1ccc(NC(=O)CSc2nc(C)nc3sc(C)c(C)c23)cc1OC	3.0	-0.1	-1.4	0.3	x	x
O=C(CSc1nnc(-c2ccco2)n1-c1ccccc1)Nc1nccs1	-20.4	0.1	1.4	-1.0	x	x
CCc1ccc(S(=O)(=O)NCCCN2CCOC(c3ccccc3)C2)s1 (stereo not drawn)	12.0	-0.2	-11.5	0.3	x	x
COc1cccc(NC(=O)C2C3C=CC4(O3)C2C(=O)N(CCN(C)Cc2ccccc2)C4C(=O)NC2CCCCC2C)c1 (stereo not drawn)	2.4	0.0	1.5	2.1	x	x
CCOc1cc(C(=O)O)cc(I)c1OCc1ccccc1	-1.5	0.0	7.7	9.2*	0.2	6.5
O=C1C(CCCNC(=S)NC2CCCCC2)NC(=S)N1C1CCCCC1 (stereo not drawn)	9.2	0.2	3.6	9.8*	-0.4	-8.7
CCCOC(=O)CN1C(=O)c2ccc(Br)cc2C1=O	-1.4	0.1	-2.8	8.7*	0.5	13.6
COc1ccc(N(CC(=O)Nc2ccccc2-c2ccccc2)S(C)(=O)=O)cc1	2.6	0.1	-1.0	14.5*	-0.7	-3.0
COc1cc(CN2CCN(C(=O)c3cccnc3)CC2)cc(OC)c1OC	47.1	0.1	0.8	-0.5	x	x
COc1ccc(C(=O)Nc2nnc(C(C)(C)C)s2)cc1[N+](=O)[O-]	-6.0	0.0	-12.7	7.3*	-1.7	-18.0
Nc1nc(NCc2ccccc2Cl)nn1-c1ccccc1	12.5	0.4	-23.6	0.2	x	x
Cc1ccc(NC(=O)c2nn3c(c2Br)NC(c2cccs2)CC3C(F)(F)F)cc1C (stereo not drawn)	-0.2	0.1	-1.3	7.1*	0.1	-0.1
CCOC(=O)c1nc(Nc2ccc(OC(C)C)cc2)c2ccccc2n1	7.5	-0.1	4.8	8.8*	1.7	6.5
COc1ccc(-c2noc(NCc3cccc(Cl)c3)n2)cc1OC	13.9	0.6	1.1	4.9*	0.7	-7.0
COc1ccc(C(C)=O)cc1CN(C)C	5.2	-0.4	-7.9	6.6*	1.9	2.8
CS(=O)(=O)N(CC(=O)Nc1ccc(F)c(Cl)c1)c1ccccc1F	-0.3	0.1	10.7	0.1	x	x
Cc1cnn(C(=S)NCc2ccco2)c1	7.7	-0.4	-1.7	5.1*	0.0	-7.4
NS(=O)(=O)c1ccc(CCNC(=O)CCCCCn2c(=S)[nH]c3ccsc3c2=O)cc1	8.9	-0.1	6.5	1.0	x	x
COc1ccccc1CNn1c(C)nnc1SCc1ccccc1F	0.5	0.5	2.6	-1.6	x	x
COc1ccc(N=Cc2c(O)[nH]c(=S)[nH]c2=O)cc1OC	-5.5	0.0	1.9	7.2*	0.4	7.8
CCOC(=O)c1c(NC(=O)C2C3C=CC(C3)C2C(=O)O)sc2c1CCC2 (stereo not drawn)	1.3	0.0	18.8	-0.7	x	x
CCOc1ccc(C(C)NC(=O)c2ccc(OC)cc2)cc1 (stereo not drawn)	13.6	0.0	5.4	6.2*	0.9	10.3
SMILES	MITF primary	FBW7 act	TEAD-YAP inh	GPR151 activ	GPR151 confirm	GPR119 ag
O=C(Cc1ccc([N+](=O)[O-])cc1)Nc1ccc2c(c1)oc1ccccc12	13.8	0.1	0.1	0.3	x	x
O=C(Nc1ccc2c(c1)CN(C1CSCCSC1)CC2)c1ccncc1	-11.2	0.1	-27.3	5.3*	0.3	7.0
CCCS(=O)(=O)N1CCN(Cc2cccc(Br)c2)CC1	46.5	0.1	2.4	1.4	x	x
CCCCC/C=C/C=C1/C=CC(=O)[C@@H]1C/C=C\CCCC(=O)O	26.1	x	x	1.1	x	x
COc1ccc2c(c1)sc(=NC(=O)CS(=O)(=O)c1ccc(F)cc1)n2C	4.0	-0.6	5.7	5.8*	1.4	8.3
Cc1ccc(-n2c3c(cc(C(=O)Nc4ccc(F)cc4)c2=O)C(=O)CCC3)cc1	12.5	0.1	-0.2	5.5*	-0.1	-2.5
Cc1cc(=O)[nH]c(NNc2ccccc2)n1	2.9	0.0	4.6	-0.6	x	x
CCOC(=O)c1cc2occc2n1CC(=O)N1CCCC1	-3.7	0.3	-3.5	7.4*	0.7	0.7
CN(C)CC(C)(O)c1ccc2c(c1)CN(Cc1ccc3c(c1)OCCO3)CCO2 (stereo not drawn)	-3.1	0.0	-0.9	4.9*	0.6	18.2
NC(=O)CCN(CCC(N)=O)S(=O)(=O)c1ccccc1	13.8	0.4	-1.8	6.6*	-1.2	-4.4
Clc1ccc(SCCCCn2cncn2)cc1	-3.8	-0.1	5.4	9.2*	-0.2	4.7
O=S(=O)(NCC1CCCO1)c1ccc(Cl)c(C(F)(F)F)c1 (stereo not drawn)	-5.8	1.0	7.4	0.5	x	x
Cc1nc2cnc(-c3cccc(F)c3)cn2c1NC(=O)CC1CCOCC1	4.4	0.9	1.1	0.1	x	x
O=C(Cn1cnc2sc3c(c2c1=O)CCCC3)N1CCc2ccccc2C1	-8.9	-0.1	-4.5	-0.4	x	x
O=C(OC1CCOC1=O)c1ccc(S(=O)(=O)N2CCCC2)cc1 (stereo not drawn)	0.2	0.2	-8.7	-1.6	x	x
COc1cccc(/C=N/NC(=O)c2cc(-c3ccc(C)o3)[nH]n2)c1O	40.6	0.4	22.0	-0.8	x	x
COc1ccc(S(=O)(=O)Nc2c(C)cc(C)cc2C)c([N+](=O)[O-])c1	4.0	-0.2	-5.3	1.5	x	x
Cc1ccc(S(=O)(=O)c2nc(NCCN(C)C)sc2Cl)cc1	-0.1	-0.3	2.3	5.2*	0.7	3.4
O=C(NCCN1CCOCC1)c1cccc(C(=O)NCCN2CCOCC2)c1	-6.9	0.2	2.3	-0.3	x	x
Cc1ccccc1NC(=O)CN(c1ccc(Cl)cc1C)S(C)(=O)=O	0.6	-0.1	-3.0	5.3*	0.8	14.2
CCOc1cccc2c1OC1(CCC(C)CC1)N1N=C(c3ccc(C)o3)CC21 (stereo not drawn)	5.0	0.5	-24.6	-0.7	x	x
CC(C)=CCC[C@@H](C)C1CC[C@@]2(C)C3=C(CC[C@]12C)[C@@]1(C)CCC(O)C(C)(C)[C@@H]1CC3 (stereo partly drawn)	-0.7	0.0	6.5	7.7*!	0.5	10.7
CCC(=O)Nc1cc(CNC(=O)C2CCCN(c3ccccn3)C2)cc(C(=O)OC)c1 (stereo not drawn)	6.2	0.0	12.9	-0.3	x	x
CCN(CC)CCn1c(=S)[nH]c2cc(C(=O)OC)ccc2c1=O	9.7	-0.1	7.6	-1.8	x	x
